From ChEMBL document CHEMBL4513216, “Probing the Open Global Health Chemical Diversity Library for Multistage-Active Starting Points for Next-Generation Antimalarials” (ACS Infect Dis, 2020) come the findings set out here.

About 8,600 (12%) of roughly 69,000 compounds showed an effect of 50% or more. The full list was thinned out, with strong results kept by preference.

In this experiment the test system is Plasmodium berghei. Briefly: Screen against P. berghei liver stage (PbLuc), transformed with Luciferase, at 10uM. The class given is functional, HepG2. The following applies: tested at 10 uM.
In the case of `CCn1c(N)nc2cc(C(=O)NCCc3ccncc3)cnc21`, the INHIBITION came out at -20%.
With `Cc1noc(CNC(=O)C2CSCCC(=O)N2)n1` (stereo not given) the figure was 61.6%; with `Cc1nn(C)c(C)c1CNC(=O)CCn1ncc2c(Cl)cccc21`, 49.9%; with `COCCNC(=O)C1(c2ccc(C)c(OC)c2)CCCC1`, 21.5%.
With `Cc1occc1C(=O)N1CCCC1c1ccc(C(=O)N2CCOCC2)s1` (stereo not given), the INHIBITION stood at -60.2%.
The value for `Cc1c(C(=O)O)cnn1-c1ccc(-c2nc(C(C)C)no2)cn1` was -44.7%.
With `COc1ccc(-c2nccn2CC(O)CN2CCCC2)c(F)c1` (stereo not given) the figure was 61.5%.
The value for `Cc1cccc(N2CCOCC3(C2)CN(c2cncnc2)C(=O)CO3)n1` (stereo not given) was 33.5%; that for `Cc1nn(C)c(N2CCOCC2)c1CNCc1cscn1` was 27.0165%; that for `CC(C)NC(=O)CC1CC2(CCN(S(C)(=O)=O)CC2)c2ccccc21` (stereo not given) was 18.5%.
`COCC(=O)N1CCCCC1c1ccnc(Nc2ncc(C)s2)n1` (stereo not given): the INHIBITION was 48.4%.
The value for `O=C(c1ccco1)N1CCCC2(CCN(CCN3CCCC3)C2=O)C1` (stereo not given) was 58.5%; that for `CC(C)COc1cncc(N2CCCN(c3ncccn3)CC2)n1` was 50.4%; that for `CC1(C)CN(CCC(=O)NCc2cccc(Cl)c2)CC[C@]1(C)O` was 24.2%.
With `CN(Cc1cc(C(C)(C)C)n[nH]1)C(=O)c1c[nH]nc1-c1cccc(F)c1` the figure was 30.4%; with `CN(CC(=O)NCC(F)(F)F)Cc1nc2c(s1)CCCC2`, 46.7%.
With `Cc1ccc(N2CCC3(CC2)CCN(C2CCOC2)CC3)nn1` (stereo not given) the figure was 8.85%; with `Cn1ncc2c(N3CCN4CCCCC4C3)nc(C3CCCC3)nc21` (stereo not given), -24.8%.
On to `O=C(CCCNC(=O)NCC1CCCO1)Nc1ccc(Cl)cc1` (stereo not given), for which the INHIBITION was determined as 25.8%.
On to `O=C1[C@@H]2CCN(Cc3ccc(F)cc3)C[C@@H]2OCCN1c1cccnc1`, for which the INHIBITION is recorded as 24.9%.
With `O=C(CO)N1C[C@H]2CN(Cc3cccc(F)c3)C(=O)[C@H]2C1` the figure was 40.4%; with `CCOc1cc(F)ccc1NC(=O)NCC(c1cnn(C)c1)N(C)C` (stereo not given), 44.9%.
The value for `Cc1nc(Nc2ccc(Cl)cn2)sc1C(=O)NCCCN1CCCCC1` was 52.3%; that for `CCN(CC)c1nc(Nc2cccc(C(=O)O)c2)nc2ccccc12` was 5.18%; that for `CNC(=O)COC1COC2(CCN(c3ncccn3)CC2)C1` (stereo not given) was 27.5%.
With `CC(C)NC(=O)NC[C@H]1OC[C@@H](NCc2ccccc2O)[C@@H]1O` the figure was 4.59%; with `O=C(C1CCS(=O)(=O)CC1)N1CCC(Cc2ccc(F)cc2)CC1`, 57.3%; with `CC(C)(C)c1oc(C(N)=O)cc1CN1CCCCC1CN1CCOCC1` (stereo not given), 48.5%.
As to `O=C(NCCCc1ccco1)c1cnc(N2CCOCC2)nc1`, the INHIBITION stood at -18.8%.
With `Nc1nccc(C2CCCN(CC3CC3)C2)n1` (stereo not given) the figure was 23%.
The value for `O=C(C1CCC1)N1C2CCC(O)(CC2)C1CN1CCOCC1` (stereo not given) was 16.2%; that for `CN1CCN2CCN(Cc3cc(=O)n4c5c(cccc35)CCC4)CC2C1` (stereo not given) was 13%.
As for `CC(NC(=O)N1CCNC(=O)CC1)c1ccc(OC(F)F)cc1` (stereo not given), the INHIBITION is -18.3%.
With `O=C(c1ccc(F)c(F)c1)N1CCC(Cn2cc(CO)nn2)CC1` the figure was 33.4%; with `CN(C)C(CNC(=O)c1nc(N2CCCC2)ncc1Cl)c1ccco1` (stereo not given), 26%; with `N#Cc1ncn(CCS(=O)(=O)c2ccc(Cl)cc2)n1`, 54.3%.
With `CNC(=O)CC1CCN(Cc2nc(-c3cccc(Cl)c3)oc2C)CC1` the figure was 13.5%; with `Cc1nc(C2CCCN2C(=O)c2ccccc2)ncc1C(N)=O` (stereo not given), 40.4%; with `CCOc1ccc(NC(=O)NCC(C)(O)c2cccs2)cc1` (stereo not given), 40.6%.
The value for `Cc1cccc(-c2nc(CNC3CCc4nc(C)nn4C3)no2)c1` (stereo not given) was 19.6%; that for `Cc1nc2c(c(NCc3ccc(-c4ccccn4)s3)n1)CCNCC2` was 32.2%.
Consider `CC(=O)N1CCN(Cc2ccc3c(c2)OCCO3)CC(O)C1` (stereo not given), for which the INHIBITION is 15.8%.
With `O=C(N1CCCC1)N1CC[C@H]2[C@H]1CCN2c1ncccn1` the figure was 19.8%.
The value for `CN(C)c1ncc(I)c(C2CCCN2S(C)(=O)=O)n1` (stereo not given) was 7.19%; that for `COc1ccc(C(=O)NC2CC2)c(OC2CCN(C3CCC3)CC2)c1` was 29.4%; that for `c1cnc(N2CCO[C@H]3[C@H](OCCN4CCCC4)CC[C@@H]32)nc1` was 43.8%.
With `CC(C)OC(=O)N1CCCC(c2nccn2Cc2ccncc2)C1` (stereo not given) the figure was 50.3%; with `Cc1cccc(CS(=O)(=O)c2nnc([C@@H](N)Cc3ccccc3)o2)c1`, 23.1%; with `c1ncn(CC2CCCN(Cc3nc(-c4ccoc4)no3)C2)n1` (stereo not given), -34%.
With `Cn1cccc1C(=O)N1CCCCC1c1ccn2ccnc2n1` (stereo not given), the INHIBITION came out at -11.7%.
Regarding `CC(C)Nc1ncccc1C(=O)NCc1ccnn1C`, the INHIBITION amounted to 43%.
Consider `Cc1nc(Nc2ncccn2)cc(C2CCCN2C)n1` (stereo not given), for which the INHIBITION stood at 0.301%.
For the compound `Cn1cc(C2CC(=O)NC23CCN(C(=O)NC2CC2)CC3)cn1` (stereo not given), the INHIBITION is on record as 62.9%.
With `CCc1noc(C)c1C(=O)N1CCCC1c1c(C)nn(C)c1C` (stereo not given) the figure was 31.8%.
Take `CCn1cc(CN2CCCN(C(=O)c3cccc(C#N)c3)CC2)cn1`: the INHIBITION was -73.1%.
The value for `C[C@@H]1CN(c2ccc(Cl)cn2)C[C@@]1(O)C1CC1` was 25.145%; that for `COc1c(CNC2CCc3cc(Cl)ccc32)c(C)nn1C` (stereo not given) was 59%.
The value for `Fc1ccc(-c2n[nH]cc2-c2ccnc(NCCN3CCCC3)n2)cc1` was 35.3%; that for `Cc1ccc(F)cc1S(=O)(=O)NCc1cccc(C(=O)N2CCCC2)c1` was -77.1%; that for `Cc1cccc(COc2ccc(NC(=O)C(C)NC(N)=O)c(C)c2)c1` (stereo not given) was 61.3%.
With `CC(=O)c1ccccc1-c1cc(C(=O)O)cc(S(=O)(=O)NC(C)C)c1` the figure was -9.2%.
For the compound `COc1ccc(CN(Cc2cnc(N)nc2)CC2CCCO2)c(OC)c1` (stereo not given), the INHIBITION was found to be 23.2%.
The value for `O=C(NCC1CC1)c1c2c(N3CCCC3)ncnc2n2ccccc12` was 33.4%.
With `CCCN(C(=O)CN1CCn2c(nnc2C2CC2)C1)C1=CCCCC1` the figure was 18.7%; with `CC(c1nncn1C)n1cc(-c2cc(CN3CCCC3)cs2)nn1` (stereo not given), 57.2%.
In the case of `CCc1nc(CNc2nc3c(s2)c(C)nn3C)cs1`, the INHIBITION is on record as 63.1%.
On to `O=C(c1ccc[nH]1)N1CCC2(CC1)CC(Oc1cccnc1)CO2` (stereo not given), for which the INHIBITION is on record as 22.5%.
As for `CCOC(=O)N1CCN(C(=O)c2sc(-c3ccncc3)nc2C)CC1`, the INHIBITION was 24%.
With `CN(C)[C@@H]1CCN(S(=O)(=O)c2cn(C)cn2)[C@H]1Cc1cccnc1`, the INHIBITION was 33%.
The value for `COc1cc(N2CCCC(c3nccn3Cc3ccncc3)C2)ncn1` (stereo not given) was 54.7%.
